# Reference: the supplement of paper PMC12808144
# A number with no mark means an inactive call.
# Test system: Mel-DCC-11
# Assay: cell viability relative to DMSO control (fraction of DMSO control); higher = less cytotoxic, active = 0.5 or less
# Conditions: 1 µM; 120 h
# In short: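 The screen used 384-well plates acoustically pre-spotted with 315 approved anti-cancer drugs from TargetMol, each at 1 µM in duplicate. Into each well went 40 µl of cells, 2500 NHEM-hTERT immortalized melanocytes or 1500 of patient-derived Mel-DCC-11 or its resistant subline Mel-DCC-11-R, and plates were kept 120 h, with the subline also tested alongside 8 µM of its selecting drug. Readout was by ATPlite 1step luminescence. Viability values were normalised to vehicle-treated controls and averaged between duplicates.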
row,Structure (SMILES),cell viability
1,CC[C@@H]1C(=O)N(C)c2cnc(Nc3ccc(C(=O)N[C@H]4CC[C@H](N5CCN(CC6CC6)CC5)CC4)cc3OC)nc2N1C(C)C [Volasertib],0.752
2,COc1cc(Nc2c(C#N)cnc3cc(OCCCN4CCN(C)CC4)c(OC)cc23)c(Cl)cc1Cl [Bosutinib],1.06
3,Oc1cc(O)cc(/C=C/c2ccc(O)c(O)c2)c1 [Piceatannol],0.919
4,C[C@H]1O[C@@H](n2cc(F)c(=O)[nH]c2=O)[C@H](O)[C@@H]1O [Doxifluridine],1.31
5,CC(=O)O.CC(C)C[C@H](NC(=O)[C@@H](COC(C)(C)C)NC(=O)[C@H](Cc1ccc(O)cc1)NC(=O)[C@H](CO)NC(=O)[C@H](Cc1c[nH]c2ccccc12)NC(=O)[C@H](Cc1cnc[nH]1)NC(=O)[C@@H]1CCC(=O)N1)C(=O)N[C@@H](CCCN=C(N)N)C(=O)N1CCC[C@H]1C(=O)NNC(N)=O [Goserelin acetate],1.22
6,CC1(C)CCC(C)(C)c2cc(NC(=O)c3ccc(C(=O)O)cc3)ccc21 [Tamibarotene],1.17
7,CC=Cc1ccc(OC)cc1 (stereo in doubt) [cis-Anethol],1.19
8,CC[C@@]1(O)C(=O)OCc2c1cc1n(c2=O)Cc2cc3cc(O)ccc3nc2-1 [10-Hydroxycamptothecin],0.203 (active)
9,COc1cc(NS(C)(=O)=O)ccc1Nc1c2ccccc2nc2ccccc12 [Amsacrine],1.1
10,CS(=O)(=O)c1ccc(C2=C(c3ccccc3)C(=O)OC2)cc1 [Rofecoxib],0.898
11,O=c1[nH]c(=O)n([C@H]2C[C@H](O)[C@@H](CO)O2)cc1/C=C/Br [Brivudine],0.776
12,O=c1[nH]c(=O)n([C@H]2C[C@H](O)[C@@H](CO)O2)cc1C(F)(F)F [Trifluridine],1.7
13,Nc1ccccc1NC(=O)c1ccc(CNC(=O)OCc2cccnc2)cc1 [Entinostat],1.48
14,C/C(=C\c1csc(C)n1)[C@@H]1C[C@@H]2O[C@]2(C)CCC[C@H](C)[C@H](O)[C@@H](C)C(=O)C(C)(C)[C@@H](O)CC(=O)N1 [Ixabepilone],0.316 (active)
